Bioassay records: PubChem, National Center for Advancing Translational Sciences (NCATS)
Tb PFK block: blocks T. brucei phosphofructokinase; actives 0.17% (n = 330,000); T. brucei PFK, ADP-Glo luminescence; AID 485367; Potency, µM (doses to about 57.5 µM), without a hit: top-dose activity, negative = inhibition, hits mostly inhibitors;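 note: 0% = uninhibited 1x PFK enzyme wells and -100% = no-enzyme wells; nearly all actives have a fitted effect of over 60% in size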
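Activity is normalized to no-enzyme wells (full inhibition) and 1.25 nM enzyme wells (no inhibition). Reaction: 0.5 mM F6P, 0.1 mM ATP, 45 min RT, ADP-Glo luminescence; concentration-response curves fitted and classed by quality.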
PLK1 PBD inh: inhibitors of human PLK1 polo-box domain binding | actives 2.8% (n = 360,000) | Potency, µM, inactives show max response, negative = inhibition, actives largely listed as inhibitors | Plk1 PBD binding of FITC phosphopeptide, fluorescence polarization | AID 720504 | P53350; note: series mostly up to about 57 µM; % is set by controls: 0 for no effect and ±100 for the full control effect; nearly all actives have a fitted effect of over 65% in size
Target sequence (P53350 whole entry, looked up, the tested form may be a part): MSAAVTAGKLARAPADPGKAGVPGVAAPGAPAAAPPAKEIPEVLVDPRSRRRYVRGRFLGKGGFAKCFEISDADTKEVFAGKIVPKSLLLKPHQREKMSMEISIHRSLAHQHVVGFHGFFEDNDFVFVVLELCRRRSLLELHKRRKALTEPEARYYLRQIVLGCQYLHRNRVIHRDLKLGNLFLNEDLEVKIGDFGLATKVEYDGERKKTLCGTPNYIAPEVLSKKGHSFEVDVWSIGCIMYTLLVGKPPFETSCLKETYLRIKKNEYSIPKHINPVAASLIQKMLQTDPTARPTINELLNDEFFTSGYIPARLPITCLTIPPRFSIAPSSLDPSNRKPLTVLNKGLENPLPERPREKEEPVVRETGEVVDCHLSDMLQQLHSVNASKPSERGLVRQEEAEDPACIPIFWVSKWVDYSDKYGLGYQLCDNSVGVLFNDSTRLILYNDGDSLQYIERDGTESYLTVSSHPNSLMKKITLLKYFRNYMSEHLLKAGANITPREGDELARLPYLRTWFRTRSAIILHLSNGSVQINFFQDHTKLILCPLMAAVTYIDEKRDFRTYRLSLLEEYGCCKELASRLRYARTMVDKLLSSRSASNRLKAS
VDR inhibitor: blocks the human vitamin D receptor | VDR-SRC2-3 peptide fluorescence polarization, 2 h | Potency, µM, without a hit: max response, negative = inhibition, most hits filed as inhibitors | actives 0.93% (n = 400,000); note: % is set by controls: 0 for no effect and ±100 for the full control effect
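Two reagent solutions held at 4 deg C in the dark were dispensed, compounds pinned at 23 nl, and the mixture incubated 2 h at room temperature. Read-out: fluorescence polarization of VDR–SRC2-3 peptide binding.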
BRCA1 expr act: activators of BRCA1 expression; actives 1.1% (n = 380,000); Potency, µM (top dose mostly 46.1 µM), inactives show at the highest dose activation, most hits filed as activators; AID 624202; MCF7-BRCA1-FFLuc reporter, luminescence, 48 h; response scale: scaled: vehicle 0%, 10 µM genistein 100%; note: nearly all actives have a fitted effect of over 80% in size
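MCF7-BRCA1-FFLuc, 2000 cells/well; 2 h attach, 37 °C/5% CO2; compound 48 h; luciferase substrate 15 min; luminescence end-point. Norm. to genistein 10 microM max activation and DMSO; concentration-response curves fitted.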
Numbers without * were called inactive; u = inconclusive; x = not tested or not shown; [ ] = remark or other dose. Most compounds without a hit are left out; they make up all but 3.9% or so of the library. Calls come from the whole dose curve; as a rule, active = well fitted curve in the direction sought with a large enough effect; inconclusive = small, poorly fitted or top-dose-only effect, or another doubt; inactive = no such curve, though single readings can be large; an effect the other way counts as inactive or inconclusive. Potency is the fitted concentration of half-maximal effect.

SMILES	Tb PFK block	PLK1 PBD inh	VDR inhibitor	BRCA1 expr act
CCOc1ccc(N=Nc2c(N)[nH][nH]c2=O)cc1	-5.7%	-1.2%	-0.7%	5.01µM*
O=C1c2cccnc2C(=O)N1c1cccc([N+](=O)[O-])c1	-15.8%	-15.1%	16.4%	-2.4%
CCc1ccc(OCC(=O)OCC(=O)c2ccc3c(c2)NC(=O)CO3)cc1	3.9%	3.7%	13.3%	8.0%
Cc1cc(NC(=O)c2ccccc2)ncc1NC(=O)c1cccs1	-28.4%	1.6%	-13.1%	7.94µM*
CC(C)(C)c1csc(NC(=O)c2ccncc2)n1	-2.9%	-2.8%	19.4%	1.9%
COc1ccc2c(c1)CCC2=O	x	x	x	5.3%
CCC(Sc1nc(C)cc(C)n1)C(=O)NC1=NN=C(c2ccc(C)cc2)CS1 (stereo not given)	1.1%[0.46 µM]	-11.9%	u	-70.7%
CC[N+](CC)(CC)c1ccc(/C=C/c2ccc3ccccc3n2)cc1	x	x	x	-55.5%
COc1ccc(OC)c(NC(=O)Cn2c(=O)cc(-c3ccccc3)c3c(C)nn(C)c32)c1	x	x	12.6%	x
COc1ccc(N(C(=O)/C=C\C(=O)Nc2ccc(Cl)cc2)C(C(=O)NCc2ccco2)c2ccc(C)cc2)cc1 (stereo not given)	x	x	11.5%	x
CCOc1ccc(C(c2c(O)nc(SC)[nH]c2=O)c2c(O)nc(SC)[nH]c2=O)cc1	x	23.8µM*	u	-2.4%
Oc1ccc(NCc2ccccc2OCc2ccccc2F)cc1	-5.6%	-11.0%	39.8µM*	-65.4%
COc1ccc(/C=C2\CCCc3c2nc2ccccc2c3C(=O)O)cc1OC	4.8%	x	x	x
CC(C)(C)C(=O)Oc1ccc2cc(-c3ccc4ccccc4n3)c(=O)oc2c1	0.0%	-9.6%	-15.6%	14.1µM*
Cc1cc(C(F)(F)F)c(C#N)c(N2CCOCC2)n1	-5.6%	3.36µM*	u	-1.1%
CCN(CC)S(=O)(=O)c1ccc2oc(SCC(=O)Nc3cc(C)on3)nc2c1	-4.4%	5.97µM*	u	-71.9%
CCN(C[C@H]1N[C@@](Cc2ccccc2)(C(=O)OC)[C@H]2C(=O)N(Cc3ccccc3)C(=O)[C@@H]12)C(=O)COc1ccccc1	0.8%	-6.5%	-21.7%	-32.2%
CCOC(=O)c1c(NC(=O)/C=C/C(=O)O)sc(C)c1-c1ccc(C(C)(C)C)cc1	-5.9%	21.2µM*	20µM*	-82.1%
CCN(CC)N=Nc1[nH]nc2nc(C)cc(C)c12	1.2%	8.44µM*	-15.6%	15.7%
COc1ccc(NC(=O)c2cn(-c3ccccc3)nc2-c2cc3ccccc3o2)cc1	3.2%	-1.4%	14.1%	-2.6%
CCOc1cc(Br)cc(C(c2c(C(=O)O)[nH]c3ccccc23)c2c(C(=O)O)[nH]c3ccccc23)c1O	0.5%	15µM*	u	-4.5%
CSc1ccc(C(c2c(C(=O)O)[nH]c3ccccc23)c2c(C(=O)O)[nH]c3ccccc23)cc1	-1.1%	10.6µM*	-26.7%	0.0%
Cc1ccc(NS(=O)(=O)c2c(C(=O)N3CCCCCC3)c(C)n(C)c2C)cc1C	2.1%	21.2µM*	-11.3%	-10.8%
Cc1cc(C)n(CCN(C)C(=O)CCc2nnc(CCC3CCCCC3)o2)n1	0.0%	5.0%	13.3%	11.2µM*
O=C1Nc2ccccc2C1=Nc1ccc(F)cc1	-1.4%	0.0%	u	-14.8%
SMILES	Tb PFK block	PLK1 PBD inh	VDR inhibitor	BRCA1 expr act
CC(C)(C)NC(=O)NC(=O)COC(=O)COc1ccc(Cl)cc1Cl	15.0%	11.9µM*	u	4.1%
CCCC(=O)NC(c1ccc(N(C)C)cc1)c1ccc2cccnc2c1O (stereo not given)	3.3%	26.7µM*	-21.5%	-98.6%
COc1ccc(/C=C/C(=O)c2ccc(Cl)s2)cc1O	2.1%	-16.9%	79.4µM*	35.3%
Cc1nc(/C(=N/O)C(N)=O)cs1	2.8%	23.8µM*	-6.9%	-3.6%
Cc1noc(C)c1C(=O)Nc1nc2ccc(Cl)cc2s1	-1.8%	-18.5%	-9.0%	u
C=CCn1c(SCC(=O)NC2CCCC2)nc2ccccc21	x	0.9%	x	-34.7%
CCOc1ccc(NC(=S)Nc2ccc3nsnc3c2)cc1	3.7%	26.7µM*	79.4µM*	-6.6%
CN1CCN(C(c2ccc(C(F)(F)F)cc2)c2cc(Cl)c3cccnc3c2O)CC1 (stereo not given)	-14.5%	x	x	x
O=C(O)c1cccc(-c2nnn(Cc3ccccc3Cl)n2)c1	-6.3%	21.2µM*	-24.5%	-75.6%
COc1cccc(CN2CC34CCC(CC3S2(=O)=O)O4)c1 (stereo not given)	x	x	-1.3%	x
CC(C)Oc1cccc(C(=O)Nc2ccc3oc(-c4cccc(Cl)c4)nc3c2)c1	x	x	-11.2%	x
CN(Cc1ccc(O)cc1)C1CCCCC1	1.0%	-7.2%	-0.3%	0.2%
Nc1ncnc2c1ncn2[C@@H]1O[C@H](C(=O)NC2CC2)[C@@H](O)[C@H]1O	x	x	-6.4%	x
